# Test results taken from PubChem BioAssay (EPA / NIEHS).
# Results filed as inconclusive are left out. Calls of active or inactive are those of the source. The calls were made as follows, unless noted: active = hit-call score of the fitted dose curve at least 0.9, where 1 is the maximum; inactive = score below 0.9.
# System: not listed separately
# Assay: CCTE_Simmons_CellTiterGLO_HEK293T: Viability Assessment in CCTE's Assays for Thyroperoxidase (TPO) Inhibition, Simmons Lab (AID 2283665; active = hit-call score of the fitted dose curve at least 0.9, where 1 is the maximum;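 as to AC50: cells exposed to compound for 24 h before readout; actives reduce ATP signal below DMSO vehicle meaning cytotoxicity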)
# Details: not given
# Outline: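 HEK293T cells in DMEM with 1% FBS, dosed 24 h at 37C with 8 concentrations, 5 nM–87.5 uM final, 0.5% DMSO. ATP measured by CellTiter Glo luminescence; loss of signal vs DMSO, three biological replicates.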
Structure (SMILES),outcome,AC50
O=C1c2c(O)cccc2Cc2cccc(O)c21,inactive,
CCCCCCCCCCCCCCOS(=O)(=O)O,,22.3 µM (active)
Cc1cc(Cc2ccc(N)c(C)c2)ccc1N,inactive,
S=c1[nH]c2ccccc2s1,inactive,
Nc1nc(=S)c2[nH]cnc2[nH]1,,1.29 µM (active)
Cc1occc(=O)c1O,inactive,
Cc1c(C)c2c(c(C)c1O)CCC(C)(COc1ccc(CC3SC(=O)NC3=O)cc1)O2 (configuration not stated),,19 µM (active)
CC1(C)C(=O)NC(=O)N1CO,inactive,
CC(C)NCC(O)c1ccc(O)c(O)c1 (configuration not stated),inactive,

# System: not listed separately
# Assay: Tanguay_ZF_120hpf_TR_legacy: (Legacy) Oregon State University Tanguay Lab 120 Hour Post-fertilization zebrafish Assay for Touch Response (AID 2283667; active = hit-call score of the fitted dose curve at least 0.9, where 1 is the maximum)
# Details: not given
# Outline: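 Tropical 5D wild-type zebrafish embryos were exposed statically in sealed, foil-covered plates at 28C until 120 hpf, with 0.64% (vol/vol) final DMSO. Touch response was scored as present or absent; embryos that died were not scored.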
Structure (SMILES),outcome,AC50
CC(=O)OC1CC(C)OC(C)O1 (configuration not stated),inactive,
CCCCC(CC)CO (configuration not stated),inactive,
C#CC(O)C(CC)CCCC (configuration not stated),inactive,
Nc1nc(Cl)nc2c1ncn2[C@H]1C[C@H](O)[C@@H](CO)O1,inactive,
OCC(CO)n1cnc(-c2ccc(F)cc2)c1-c1ccnc(Oc2ccccc2)n1,inactive,
CCCCCCCCCCCCCCOS(=O)(=O)O,,32.6 µM (active)
Cc1cc(Cc2ccc(N)c(C)c2)ccc1N,inactive,
OCC(O)CO,inactive,
S=c1[nH]c2ccccc2s1,,12.3 µM (active)
CC(=O)[C@@]1(O)CC[C@H]2[C@@H]3CCC4=CC(=O)CC[C@]4(C)[C@H]3CC[C@@]21C,inactive,
c1ccc2occc2c1,inactive,
Nc1nc(=S)c2[nH]cnc2[nH]1,inactive,
O=C1NC(=O)C(c2ccccc2)(c2ccccc2)N1,inactive,
O=C(O)CN(CC(=O)O)CC(=O)O,inactive,
CCCCCCC(CCCCCCCCCCC(=O)OCC(COC(C)=O)OC(C)=O)OC(C)=O (configuration not stated),inactive,
CCCCCCCCCC[N+](C)(C)[O-],inactive,
Cc1occc(=O)c1O,inactive,
Cc1c(C)c2c(c(C)c1O)CCC(C)(COc1ccc(CC3SC(=O)NC3=O)cc1)O2 (configuration not stated),inactive,
CC1(C)C(=O)NC(=O)N1CO,inactive,
CCC(C)N(C)C(=O)c1cc2ccccc2c(-c2ccccc2Cl)n1 (configuration not stated),,26.8 µM (active)
CN(C)CCCN1c2ccccc2Sc2ccc(Cl)cc21,inactive,
CCCCOC(=O)CCCCC(=O)OCCCC,inactive,
CC(C)NCC(O)c1ccc(O)c(O)c1 (configuration not stated),inactive,
O=C(NS(=O)(=O)/C=C/c1cccs1)c1ccc(F)cc1Br,inactive,
CN(C)C(=O)NC1(c2ccccc2)CCN(CCC[C@]2(c3ccc(Cl)c(Cl)c3)CCCN(C(=O)c3ccccc3)C2)CC1,inactive,

# Read-out: Cytochrome P450 (CYP24A1_1), CYP24A1 (gene 1591)
# Assay: LTEA_HepaRG_CYP24A1_1: Life Technologies and Expression Analysis (LTEA) Assay for Cytochrome P450 (CYP24A1_1) using HepaRG (AID 2283671)
# Details: mRNA level, 48 h; actives raise or lower the signal
# Outline: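 HepaRG, 48 h exposure, 8-pt half-log series from 100 uM in 0.5% DMSO, duplicates. Readout: TaqMan qRT-PCR of CYP24A1 mRNA, housekeeping-normalized (ACTB/GAPDH/POLR2A). Bidirectional curve fit vs DMSO baseline.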
row,Structure (SMILES),outcome
1,CCCCC(CC)CO (configuration not stated),inactive
2,CCCCCCC(CCCCCCCCCCC(=O)OCC(COC(C)=O)OC(C)=O)OC(C)=O (configuration not stated),inactive
3,CCCCCCCCCC[N+](C)(C)[O-],inactive
4,Cc1occc(=O)c1O,inactive
5,CCC(C)N(C)C(=O)c1cc2ccccc2c(-c2ccccc2Cl)n1 (configuration not stated),inactive
6,CN(C)CCCN1c2ccccc2Sc2ccc(Cl)cc21,inactive

# System: not listed separately
# Assay: CCTE_Padilla_ZF_144hpf_TERATOSCORE: (Legacy) CCTE's 144 Hour Post-fertilization zebrafish Assay Teratoscore, Padilla Lab (AID 2283679);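 as to AC50: zebrafish embryos with chorions exposed by immersion from 6-8 hpf to 5 dpf with daily renewal; teratogenicity score from eye scoring of death hatching and malformations at 144 hpf; higher score means more developmental defects relative to DMSO baseline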
# Details: not given
# Outline: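 Larvae scored by eye at 144 hpf for death, hatching and malformations after a day in clean Hanks'. Before that, daily-renewed exposure at 80 uM (0.4% DMSO, 26C) from roughly 6-8 hpf through 5 dpf, 4 embryos per chemical.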
Structure (SMILES),AC50,outcome
C#CC(O)C(CC)CCCC (configuration not stated),21.2 µM (active),
CCCCCCCCCCCCCCOS(=O)(=O)O,15.3 µM (active),
CC(C)COC(=O)CCCCC(=O)OCC(C)C,32.4 µM (active),
O=C(O)c1cccnc1,,inactive
Cc1cc(Cc2ccc(N)c(C)c2)ccc1N,88.5 µM (active),
S=c1[nH]c2ccccc2s1,31.1 µM (active),
CC(=O)[C@@]1(O)CC[C@H]2[C@@H]3CCC4=CC(=O)CC[C@]4(C)[C@H]3CC[C@@]21C,36.1 µM (active),
O=C(O)CN(CC(=O)O)CC(=O)O,,inactive
CCCCCCC(CCCCCCCCCCC(=O)OCC(COC(C)=O)OC(C)=O)OC(C)=O (configuration not stated),7.74 µM (active),
CCN(CC)CCOc1ccc(C(=C(Cl)c2ccccc2)c2ccccc2)cc1,1.56 µM (active),
CCCCCCCCCC[N+](C)(C)[O-],,inactive
Cc1c(C)c2c(c(C)c1O)CCC(C)(COc1ccc(CC3SC(=O)NC3=O)cc1)O2 (configuration not stated),1.67 µM (active),
CCC(C)N(C)C(=O)c1cc2ccccc2c(-c2ccccc2Cl)n1 (configuration not stated),16.3 µM (active),
CN(C)CCCN1c2ccccc2Sc2ccc(Cl)cc21,6.24 µM (active),
CCCCOC(=O)CCCCC(=O)OCCCC,15.9 µM (active),
O=C(NS(=O)(=O)/C=C/c1cccs1)c1ccc(F)cc1Br,,inactive

# System: not listed separately
# Assay: STM_H9_OrnithineISnorm_perc: Stemina devTOX quickPredict H9 human embryonic stem cell (hESC)-based Assay for Ornithine (ORN) Metabolite Biomarker, Normalized (AID 2283712);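 also: ornithine released into spent medium during last day measured by mass spectrometry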
# Details: not given
# Outline: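 Undifferentiated H9 hESCs exposed 72 h with daily media and compound renewal; final 24-h conditioned medium analysed by UPLC-HRMS. Ornithine peak area normalised to spiked C13 standard and to median 0.1% DMSO control; viability by CellTiter-Fluor.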
Structure (SMILES),AC50,outcome
Nc1nc(Cl)nc2c1ncn2[C@H]1C[C@H](O)[C@@H](CO)O1,0.35 µM (active),
O=C(O)c1cccnc1,,inactive
Cc1cc(Cc2ccc(N)c(C)c2)ccc1N,,inactive
CC(=O)[C@@]1(O)CC[C@H]2[C@@H]3CCC4=CC(=O)CC[C@]4(C)[C@H]3CC[C@@]21C,62 µM (active),
Nc1nc(=S)c2[nH]cnc2[nH]1,3.06 µM (active),
O=C1NC(=O)C(c2ccccc2)(c2ccccc2)N1,,inactive
O=C(O)CN(CC(=O)O)CC(=O)O,,inactive
CCN(CC)CCOc1ccc(C(=C(Cl)c2ccccc2)c2ccccc2)cc1,6.22 µM (active),
CCCCCCCCCC[N+](C)(C)[O-],,inactive
CCC(C)N(C)C(=O)c1cc2ccccc2c(-c2ccccc2Cl)n1 (configuration not stated),,inactive
CN(C)CCCN1c2ccccc2Sc2ccc(Cl)cc21,3.51 µM (active),
